Screening data deposited in PubChem by National Center for Advancing Translational Sciences (NCATS).
RORg inh – qHTS for inhibitors of ROR gamma transcriptional activity | Drosophila S2 Gal4-RORgamma UAS-luciferase reporter, 20 h | AID 2551, 2010 | Nuclear receptor ROR-gamma (Mus musculus), P51450 | 5.4% of 310,000 active | Potency, µM (series often up to 53.6 µM), without a hit: at the top dose activity change, negative = inhibition, actives largely listed as inhibitors; further: nearly all actives have a fitted effect of over 60% in size
Target sequence (P51450 whole entry, looked up, the tested form may be a part): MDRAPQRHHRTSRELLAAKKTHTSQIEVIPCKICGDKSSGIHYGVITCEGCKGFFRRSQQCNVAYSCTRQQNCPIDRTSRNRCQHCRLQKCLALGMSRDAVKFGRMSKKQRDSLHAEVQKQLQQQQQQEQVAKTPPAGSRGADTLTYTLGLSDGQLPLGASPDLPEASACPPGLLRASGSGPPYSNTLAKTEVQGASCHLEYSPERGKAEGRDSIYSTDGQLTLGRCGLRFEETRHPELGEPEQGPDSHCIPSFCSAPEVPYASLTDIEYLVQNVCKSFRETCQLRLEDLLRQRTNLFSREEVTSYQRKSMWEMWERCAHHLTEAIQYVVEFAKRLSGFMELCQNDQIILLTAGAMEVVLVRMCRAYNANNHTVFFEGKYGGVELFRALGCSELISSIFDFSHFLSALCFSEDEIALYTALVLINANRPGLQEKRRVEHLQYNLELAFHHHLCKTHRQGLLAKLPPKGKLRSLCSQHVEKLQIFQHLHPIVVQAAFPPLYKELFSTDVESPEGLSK
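Schneider cells (Drosophila), stable Gal4 DBD–ROR gamma + UAS-luc; 1 hr cmpd preincubation; Cu2+ induction 700 uM final; 20 hr ambient; luminescence.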
TDP1 cell noCPT – qHTS for Inhibitors of human tyrosyl-DNA phosphodiesterase 1 (TDP1): qHTS in cells in absence of CPT. AID 686978, 2013. Potency, µM (doses to about 46.2 µM), without a hit: top-dose activity change, negative = growth inhibition, most hits filed as inhibitors. 15% of 420,000 active. DT40 Tdp1-/- hTDP1 cells, no CPT, ATP luminescence, 48 h; further: nearly all actives have a fitted effect of over 55% in size
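Chicken DT40 Tdp1-/- cells complemented with human TDP1, screened without camptothecin (DMSO vehicle only), 400 cells/well. Compounds pin-transferred, cells incubated at 37 °C for at least 48 hr. Growth read as ATP-dependent luminescence (CellTiter-Glo, 30 min at RT).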
ELG1 DNA repair – qHTS screen for small molecules that inhibit ELG1-dependent DNA repair in human embryonic kidney (HEK293T) cells expressing luciferase-tagged ELG1; HEK293T ELG1-luciferase reporter, luminescence, 16 h; DNA damage induced by 5-fluorouridine; Potency, µM (highest dose often 46.1 µM), inactives show at the top dose activity change, negative = inhibition, hits mostly inhibitors; 2.3% of 330,000 active; AID 504467, 2011; further: nearly all actives have a fitted effect of over 55% in size
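Cells (2,000 per well) received 5-fluorouridine plus test compound or DMSO and were incubated 16 hr at 37 °C, 5% CO2. Luciferase activity was read by luminescence 30 min after ONE-Glo addition; signal suppression marked inhibition of damage-induced ELG1 function.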
DT40 TDP1 CPT – qHTS for Inhibitors of human tyrosyl-DNA phosphodiesterase 1 (TDP1): qHTS in cells in presence of CPT; chicken DT40 Tdp1-/-;hTDP1 cells + 20 nM CPT, ATP luminescence, 48 h; Potency, µM (titrated, usually from 46.2 µM), for the others: at the top dose activity change, negative = growth inhibition, hits mostly inhibitors; AID 686979, 2013; 12% of 420,000 active; further: nearly all actives have a fitted effect of over 55% in size
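Chicken DT40 Tdp1-/- cells stably complemented with human TDP1 were seeded at 400 cells/well in medium containing 20 nM camptothecin, exposed to pin-transferred compounds, and grown at 37 °C for at least 48 hr. Viability was read as ATP luminescence.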
Gal4-VP16 FLuc – VP16 counterscreen qHTS for inhibitors of ROR gamma transcriptional activity; Drosophila S2 Gal4-VP16 UAS-luciferase, luminescence, 20 h; Potency, µM (titrated, usually from 53.6 µM), inactives show at the top dose activity, negative = inhibition, hits mostly inhibitors; 3.5% of 310,000 active;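 further: Gal4-VP16 expression switched on by copper sulfate through the metallothionein promoter; nearly all actives have a fitted effect of over 50% in size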
12-LOX inh – Primary qHTS assay for inhibitors of human arachidonate 12S-lipoxygenase (ALOX12): Round 2 | Potency, µM (top dose mostly 108 µM), inactives show top-dose activity change, negative = inhibition, usual class: inhibitors | purified 12hLO, xylenol orange hydroperoxide absorbance | Polyunsaturated fatty acid lipoxygenase ALOX12 (Homo sapiens), P18054 | 1.1% of 580,000 active
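Purified human 12hLO (150 nM final) in 25 mM Hepes, 0.01% Triton X-100, pH 7.0 was preincubated 15 min at room temperature with compound. Then 40 uM arachidonic acid was added, 30 min. Hydroperoxide was read by Fe-XO absorbance ratio 573/405 nm.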
* = called active by the depositor; u = inconclusive; x = not tested or not shown; [ ] = dose if it differs, or a comment. Hits are enriched below; roughly 15% of the tested compounds scored in any of these assays. The call rests on the fitted dose curve; in most records, active means well fitted curve in the direction sought with a large enough effect; inconclusive means small, poorly fitted or top-dose-only effect, or another doubt; inactive means no such curve, though single readings can be large; an effect the other way counts as inactive or inconclusive. On the % scale 0 is the no-effect control and ±100 the full control effect; potency means the concentration at half of the fitted maximal effect.

SMILES	RORg inh	TDP1 cell noCPT	ELG1 DNA repair	DT40 TDP1 CPT	Gal4-VP16 FLuc	12-LOX inh
Cc1c(NCc2nc(-c3ccco3)no2)cccc1-n1cnnn1	x	x	x	x	x	-29%
CS(=O)(=O)N(CC(=O)N/N=C/c1cc([N+](=O)[O-])ccc1Cl)c1ccccc1	11%	18µM*	2%	u	2%	0%
CC(C)C(=O)N1CCCC1(C)C(=O)NCc1ccccn1 (configuration not stated)	x	31%	x	-18%	x	4%
COC(=O)c1ccc(CNC(=O)COC(=O)c2cc3ccccc3[nH]2)cc1	x	x	x	x	x	1%
CCOC(=O)C1=C(C)NC2=C(C(=O)CCC2)C1c1cccs1 (configuration not stated)	4%	-26%	15%	6%	-5%	-4%
Cc1ccc(NC(=S)NNC(=O)c2ccco2)cc1	u	-4%	u	-2%	-9%	1%
Cc1ccc(S(=O)(=O)Nc2ccc(Nc3nccn4c(-c5cccc(OC(F)(F)F)c5)cnc34)cc2)cc1	x	12µM*	x	18µM*	x	u
O=C(NCc1nc2ccccc2[nH]1)C1=C[C@H](c2csc3ccccc23)C[C@H](OCc2ccc(CO)cc2)O1	-17%	15µM*	u	u	-15%	-4%
CCOC(=O)C1(C)CCN1C(=O)c1ccc(-c2ccccc2)cc1 (configuration not stated)	x	15µM*	x	-82%	x	25%
CCCCOCCCNC(=S)Nc1ccc(S(=O)(=O)N2CCOCC2)cc1	24%	u	u	u	-23%	-16%
Cc1ccc2c(c1)c(=O)c1ccccc1n2CCCC(=O)Nc1ccc(C)c(C)c1	x	23µM*	x	23µM*	x	-26%
CCOC(=O)c1c(N)n(-c2ccc(CC)cc2)c2nc3ccccc3nc12	x	u	x	23µM*	x	u
CC(C)NC(=O)CNC(=O)CCc1ncc(-c2ccc(Cl)cc2)o1	x	x	x	x	x	3%
CC(=O)N1CCC(N2CCC3(CC2)CN(Cc2ccccc2)CC3CO)CC1 (configuration not stated)	x	x	x	x	x	62%
COc1cc(NC(=O)Cn2nc(C(F)(F)F)c3c2CCC3)cc(OC)c1OC	x	9.2µM*	x	u	x	0%
CC(=O)N1CCN(c2ccc([N+](=O)[O-])c(-n3nc(-c4ccc(C)cc4)c4ccccc4c3=O)c2)CC1	x	x	x	x	x	-7%
CCNC(=S)N/N=C(\C)c1ccc2ccccc2c1	2.8µM*	x	u	x	7.1µM*	x
COc1ccccc1NC(=O)N1CCC(N2C(=O)C3(CCCCC3)C2c2ccncc2)CC1 (configuration not stated)	x	x	x	x	x	43%
O=C(Nc1cccc(S(=O)(=O)N2CCCCC2)c1)c1cc(=O)[nH]c2ccccc12	x	18µM*	26µM*	23µM*	x	-8%
O=C(NCCO)c1ccc2c3n(nc2c1)-c1ccccc1CO3	4.5µM*	u	u	u	u	8%
CCOC(=O)N1CCN(Cc2nc3cc(NC(=O)CC(C)C)ccc3n2C(C)C)CC1	x	0.73µM*	x	0.82µM*	x	4%
CCOC(=O)C1=C(CN(C)Cc2ccccc2)NC(=O)NC1c1ccc(OC(C)C)cc1 (configuration not stated)	x	16µM*	x	16µM*	x	-9%
CCOC(=O)N1CCN(Cc2nc3cc(NC(=O)c4ccc(Cl)cc4)ccc3n2C(C)C)CC1	x	x	x	x	x	43%
COc1ccc(OC)c(C(=O)NC(CC(N)=O)c2ccc(NCCOc3ccccc3)c([N+](=O)[O-])c2)c1 (configuration not stated)	10%	u	1%	u	-3%	-14%
